# Source: PubChem BioAssay AID434970 (Sanford-Burnham Center for Chemical Genomics, 2010)
# Among all 11,000 compounds or so, about 310 (2.8%) were called active. No stated cut-off is given here; in the data, active means activity change below about -85%; inactive means the rest. This excerpt belongs to a sample that is enriched for actives.
# Test system: intestinal alkaline phosphatase [Mus musculus]
# Assay: activators of mouse IAP, confirmation, biochemical, luminescence, single concentration (AID 434970)
# Conditions: purified mouse IAP, CDP-Star luminescence, 30 min, at 10 µM; activation factor: measured here: IAP activation factor, stronger effect = higher value; activity change, negative = activation: stronger effect = lower value
SMILES,activation factor,"activity change, negative = activation"
COc1ccc(CN2C3CCCC2CC(NC(=O)Nc2ccccc2C)C3)cc1 (stereo unspecified),2.43,-143% (active)
C#CCOCCOCCOCCNc1nc(N2CCN(C(=O)CCCCCCCCCCNC(=O)Cn3cc(CCCCCN)nn3)CC2)nc(N2CCN(C(=O)CCCCCCCCCCNC(=O)[C@H]([C@@H](C)CC)n3cc(CCCCCN)nn3)CC2)n1,3.67,-267% (active)
CCN(CC)C(=O)[C@H]1CC(CC(=O)NC/C=C(\C)CCC=C(C)C)C(=O)N2CCc3c([nH]c4ccc(OC)cc34)[C@]12C (stereo partly specified),1.25,-24.9% (inactive)
COc1ccccc1-c1nnc(SCCN2CCOCC2)n1-c1ccc(C)cc1,0.947,5.3% (inactive)
CC(=O)c1ccc2c(c1)N(C)c1ccccc1S2,0.875,12.5% (inactive)
C[C@H](CO)N1C[C@H](C)[C@@H](CN(C)C(=O)NC2CCCCC2)Oc2ccc(NC(=O)Nc3ccccc3)cc2C1=O,2,-99.6% (active)
Cc1ccc(NC(=O)C(=O)NNC(=O)c2ccccc2C)cc1Cl,0.889,11.1% (inactive)
CCCCCOc1ccc(C(=O)CCC(=O)NNC(=O)c2ccncc2)cc1,3.52,-252% (active)
O=C(Nc1ccc(Cl)cc1F)c1cc(S(=O)(=O)N2CCCCC2)ccc1F,1.11,-11.5% (inactive)
Cc1cc(C)nc(-n2nc(C)c3c(C(F)(F)F)cc(=O)[nH]c32)n1,1.03,-2.7% (inactive)
Cn1cc(NC(=O)Nc2ccc(C(F)(F)F)cc2)c(C(F)(F)F)n1,1.86,-86.1% (inactive)
CN(c1cccc(NC(=O)Nc2cccc(Cl)c2)c1)S(C)(=O)=O,2.47,-147% (active)
Cc1cc(C)cc(NC(=O)NC2CCCCCCC2)c1,3.37,-237% (active)
Cc1cc(C)cc(NC(=O)Cn2c(-c3ccccc3Cl)nc3ccccc32)c1,2.48,-148% (active)
O=C(Nc1ccc(Cl)c(Cl)c1)N1CCSCC1,1.13,-13.4% (inactive)
COc1cccc(NC(=O)C2CCN(Cc3cnn(-c4ccccc4)c3-n3cccc3)CC2)c1,2.01,-101% (active)
Cc1csc(C(=O)O)c1-n1cccc1,0.908,9.2% (inactive)
O=C(Nc1cccc(Cl)c1)NC1(C(=O)NCc2cccs2)CCCCC1,1.62,-61.7% (inactive)
COc1cc(-c2nnc3sc(Cc4ccccc4)nn23)cc(OC)c1OC,0.942,5.85% (inactive)
CCN(CC)S(=O)(=O)c1ccc2c(c1)nc(SCc1nc3ccsc3c(=O)[nH]1)n2CC,0.992,0.85% (inactive)
O=C(NC1CCN(Cc2ccc(Cl)cc2)CC1)c1cn(-c2ccccc2)nc1-c1cccnc1,1.6,-60.3% (inactive)
Cc1ccc(C(=O)Nc2nncs2)cc1S(=O)(=O)N1CCOCC1,0.927,7.35% (inactive)
Cc1ccc(NC(=O)NCC2CCN(Cc3cc(C)ccc3Cl)CC2)c(C)c1,1.87,-86.8% (active)
Cn1c(CCN2CCOCC2)nc2cc(NC(=O)COc3ccc(Cl)cc3)ccc21,0.927,7.3% (inactive)
CCOc1ccc(Br)cc1S(=O)(=O)Nc1ccccc1N1CCOCC1,0.919,8.1% (inactive)
Cc1c(Cl)cccc1NC(=O)CCN1CCCCCC1,0.984,1.6% (inactive)

SMILES,activation factor,"activity change, negative = activation"
O=C(CC1CCCC1)Nc1nnc(C2CC2)s1,0.933,6.65% (inactive)
COc1ccccc1C(CC(=O)Nc1ccc(Cl)cc1)c1ccc(OC(C)C)cc1 (stereo unspecified),1.91,-90.9% (active)
CC(NC(=O)C1CCC1)c1ccccc1 (stereo unspecified),1.12,-11.9% (inactive)
COc1ccc(CNC(=O)C[C@H]2C[C@H](C(=O)N3CCOCC3)[C@@]3(CCC4CCCC4)c4[nH]c5cc(CCC(=O)N(C)C)ccc5c4CCN3C2=O)cc1OC,1.07,-6.85% (inactive)
O=C(C[C@H]1C[C@H](C(=O)N2CCCCC2)[C@@]2(CCc3ccccc3)c3[nH]c4cc(-c5ccco5)ccc4c3CCN2C1=O)NCc1ccco1,1.16,-16.1% (inactive)
Cc1cc(=O)c2cc(Br)ccc2[nH]1,0.944,5.65% (inactive)
COc1ccc(Cl)cc1N1C(=O)[C@@H]2C(c3cccc(OC)c3OC)=NO[C@@H]2C1=O,1,0.05% (inactive)
COc1cc(O)c2c(c1)OC(C)(C)CC2=O,1.08,-7.6% (inactive)
Clc1ccccc1CN(Cc1ccco1)Cc1nnnn1C1CCCC1,1.07,-7.45% (inactive)
Cc1cccc(NC(=O)C2=C(O)c3ccccc3N(C)S2(=O)=O)c1,0.998,0.2% (inactive)
Cc1oc(-c2ccc3c(c2)OCCO3)cc1C(=O)NC(CCC(=O)O)C(=O)O (stereo unspecified),0.95,5.05% (inactive)
Cc1ccc(NC(=O)C2CCN(C(=O)NC3CCCCC3)CC2)cc1Cl,1.21,-20.9% (inactive)
O=C(Nc1scc(-c2ccccc2)c1C(=O)O)c1ccco1,0.964,3.6% (inactive)
O=C(Nc1ccc(Br)cc1)Nc1ccccc1F,1.81,-81.1% (inactive)
O=C(c1ccc(C(=O)N2CCOCC2)nc1)N1CCOCC1,1.09,-8.9% (inactive)
O=C(Nc1ccc2c(c1)nc1n2CCOC1)c1ccco1,1.29,-29.5% (inactive)
Cc1cc(N2CCN(C)CC2)nc2ccc(NC(=O)c3ccc4c(c3)OCO4)cc12,1.03,-2.9% (inactive)
Cc1cccc(C2=NN(c3ccccc3)[C@@H](C(=O)N3CCOC3=O)[C@@H]2c2ccccc2)c1,0.97,3% (inactive)
COc1ccc(NC(=O)CCS(=O)(=O)c2cccc3nonc23)c(OC)c1,0.945,5.5% (inactive)
CC(C)c1ccc(NC(=O)C(c2ccccc2)N2CC(=O)Nc3ccccc32)cc1 (stereo unspecified),1.24,-23.8% (inactive)
Cc1ccc(NC(=O)Nc2ccc(F)cc2)cc1Cl,1.51,-50.8% (inactive)
Nc1c(C(=O)NCCc2ccccc2)nnn1Cc1ccc(Cl)cc1,1.1,-9.55% (inactive)
CCOC(=O)c1ccc(NC(=O)NCc2ccccc2OC)cc1,1.8,-79.8% (inactive)
C[C@H]1CN([C@@H](C)CO)C(=O)c2cc(NC(=O)Nc3cccc4ccccc34)ccc2O[C@@H]1CN(C)Cc1ccc(-c2ccccc2)cc1,2.14,-114% (active)
O=S(=O)(NCc1cccs1)c1cccc(S(=O)(=O)N2CCCCC2)c1,0.903,9.65% (inactive)
O=C(Nc1ccccc1)Nc1ccc2c(c1)CCC2,1.95,-94.8% (active)

SMILES,activation factor,"activity change, negative = activation"
CCCN=C1N(CC)C[C@@H]2[C@@H]3C(=O)N(Cc4ccccc4)C(=O)[C@@H]3[C@](Cc3ccccc3)(C(=O)OC)N12,1.07,-7.35% (inactive)
COC(=O)c1ccccc1NC(=O)Nc1ccc2c(c1)OCO2,1.08,-8% (inactive)
O=C1OCCN1C(=O)[C@H]1[C@H](c2ccccc2)C(c2cccc(Cl)c2)=NN1c1ccccc1,1.01,-1.05% (inactive)
COC(=O)[C@H](C)N(Cc1ccc(Cl)c(Cl)c1)S(=O)(=O)CCNC1CCCC1,0.943,5.7% (inactive)
O=C(Nc1ccc(Cl)cc1)Nc1ccc(-c2cnco2)cc1,1.34,-34.5% (inactive)
COc1ccc(CN2CC[C@H]3C=CC[C@@H](C(=O)Nc4ccc(Cl)c(C(F)(F)F)c4)[C@H]3C2=O)cc1OC,2.85,-185% (active)
CCOC(=O)N1CCN(C(=O)c2ccc3c(=O)n(CCC4=CCCCC4)c(=O)[nH]c3c2)CC1,0.936,6.4% (inactive)
O=C1c2ccccc2[C@@H]2C[C@@H](O)[C@H](Nc3ccccc3Cl)CCN12,0.989,1.1% (inactive)
O=C(Cc1ccc(Cl)cc1)Nc1cccc(S(=O)(=O)N2CCCCC2)c1,1.4,-40.2% (inactive)
O=C(Nc1ccc2ccccc2c1)c1cn(-c2ccccc2)nc1-c1cccs1,1.61,-60.9% (inactive)
Cc1ccc(Nc2nc(CSc3nnnn3C)cs2)cc1,0.806,19.4% (inactive)
CCOC(=O)c1cnc(SCc2cccc(C)c2)nc1N,1.08,-7.85% (inactive)
CC(NC(=S)Nc1ccc(S(=O)(=O)N2CCOCC2)cc1)C1CC2CCC1C2 (stereo unspecified),2.45,-145% (active)
COc1ccc(N2C(=O)C3CCCN3C2c2ccccc2)cc1Cl (stereo unspecified),0.895,10.5% (inactive)
CCOC(=O)CSc1nc(-c2ccc(OC)cc2)ns1,1,0.05% (inactive)
S=c1[nH]ncn1/N=C/c1ccc(N2CCOCC2)cc1,1,-0.35% (inactive)
C=CCn1c(=O)c2ccccc2n2c(Sc3nnnn3-c3ccccc3)nnc12,1,-0.35% (inactive)
COC(=O)C1=C(C)NC2=C(C(=O)C(C(=O)OC)C(c3ccc(OC)cc3)C2)C1c1ccccn1 (stereo unspecified),1.07,-6.6% (inactive)
FC(F)Sc1ccc(NC(=S)NCc2ccccc2)cc1,1.27,-26.5% (inactive)
COc1ccc(N=NC2=C(O)CC(C)(C)CC2=O)c(OC)c1,0.743,25.7% (inactive)
C#CCOCCOCCOCCNc1nc(N2CCN(C(=O)CCCCCCCCCCNC(=O)[C@H]([C@@H](C)CC)n3cc(CCCCN=C(N)N)nn3)CC2)nc(N2CCN(C(=O)CCCCCCCCCCNC(=O)[C@H](CCCN=C(N)N)n3cc(C[C@@H](C)CC)nn3)CC2)n1,9.52,-852% (active)
COc1cccc(NC(=O)COC(=O)c2cc(S(=O)(=O)N3CCOCC3)ccc2C)c1,0.964,3.65% (inactive)
Cc1ccc(S(=O)(=O)N2CCC(C(=O)Nc3ccc(S(=O)(=O)N4CCCC4)cc3)CC2)cc1C,2.22,-122% (active)
COc1ccccc1NS(=O)(=O)c1ccc(C)c(C(N)=O)c1,0.925,7.5% (inactive)
CCC(NC(=S)NCc1ccc(F)cc1)c1ccc(C(C)C)cc1 (stereo unspecified),1.39,-38.5% (inactive)
S=C(Nc1ccc(Br)cc1)NC1CCCCC1,1.71,-70.7% (inactive)
